# RTF Ca sens inh = cardiac RTF calcium desensitization; P19429+P45379; IANBD-labeled cardiac RTF, Ca2+ fluorescence; inhibition, % at 7.15 µM; 0.12% of 340,000 active; AID 493244;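 active means inhibition above the mean inhibition of all tested compounds plus 3 SD, cut at about 17% in these data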;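 further: assay run at fixed EC70 calcium of 1.6 mM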
# cardiac RTF act = cardiac RTF calcium sensitization | P19429+P45379 | AID 493008 | 0.24% of 340,000 active | activation, % at 7.2 µM | IANBD-labeled TnC RTF fluorescence at EC20 calcium; 0% EC20 calcium, 100% full calcium;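 active means activation above the mean over all tested compounds plus 3 SD, cut at about 30% in these data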;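 further: rise in fluorescence read as greater calcium sensitivity of cardiac thin filaments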
# TMEM16A act = activators or potentiators of mouse TMEM16A chloride channel; HEK293 TMEM16A/YFP-H148Q/I152L, iodide quench fluorescence; hits give low values; B-score at 10 µM; 0.3% of 340,000 active; AID 623877;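 active means fluorescence-ratio B-score plate-corrected deviation score at least 3 library SD below zero, with starting fluorescence score within 5 deviations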;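 further: channel opened by trigger with iodide after compound preincubation; score built on the fluorescence ratio of max minus min over baseline; more negative score means more quench and so TMEM16A activation or potentiation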
# Target sequence (Q8BHY3 whole entry, looked up): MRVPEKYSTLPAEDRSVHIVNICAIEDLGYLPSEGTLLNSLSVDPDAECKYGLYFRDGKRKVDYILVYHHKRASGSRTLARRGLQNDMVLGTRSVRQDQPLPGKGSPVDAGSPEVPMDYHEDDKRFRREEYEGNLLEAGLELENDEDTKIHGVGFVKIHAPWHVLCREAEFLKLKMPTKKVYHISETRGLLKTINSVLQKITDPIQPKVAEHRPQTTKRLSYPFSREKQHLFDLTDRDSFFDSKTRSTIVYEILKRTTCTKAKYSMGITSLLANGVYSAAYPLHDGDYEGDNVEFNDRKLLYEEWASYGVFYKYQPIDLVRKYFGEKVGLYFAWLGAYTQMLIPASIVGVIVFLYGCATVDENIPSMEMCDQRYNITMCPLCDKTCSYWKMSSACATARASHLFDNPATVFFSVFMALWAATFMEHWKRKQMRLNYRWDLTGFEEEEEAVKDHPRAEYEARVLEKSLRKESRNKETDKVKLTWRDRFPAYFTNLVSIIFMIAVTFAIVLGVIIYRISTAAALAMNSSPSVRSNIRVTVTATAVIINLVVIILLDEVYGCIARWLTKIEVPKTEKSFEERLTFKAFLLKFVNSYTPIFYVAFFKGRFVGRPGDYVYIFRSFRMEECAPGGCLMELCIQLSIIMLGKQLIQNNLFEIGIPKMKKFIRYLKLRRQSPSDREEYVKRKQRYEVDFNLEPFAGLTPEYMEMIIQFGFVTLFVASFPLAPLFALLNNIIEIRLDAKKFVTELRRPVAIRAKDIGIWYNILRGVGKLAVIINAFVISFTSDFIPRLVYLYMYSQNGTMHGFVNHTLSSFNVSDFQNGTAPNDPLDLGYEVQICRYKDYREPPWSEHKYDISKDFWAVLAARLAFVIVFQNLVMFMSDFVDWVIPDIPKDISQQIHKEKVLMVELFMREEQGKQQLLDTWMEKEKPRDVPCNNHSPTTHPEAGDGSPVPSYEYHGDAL
# CRFBP-R2 block = CRF-BP/CRF-R2 complex antagonism; HEK293 CRF-R2/CRF-BP, CRF-induced calcium fluorescence; inhibition, % at 11.8 µM; 0.59% of 350,000 active; AID 588475;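 active means inhibition of the ligand-induced calcium signal above about 50% at the single tested concentration, limit read from the data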
# ANO1 block = mouse TMEM16A channel inhibition, primary screen | 1.2% of 310,000 active | Q8BHY3 | normalized B-score (activity score, 25-100; higher = stronger inhibition) at 10 µM | HEK293 TMEM16A/YFP iodide influx fluorescence, ionomycin;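 active means ratio plate-corrected score three or more library SD toward inhibition, starting fluorescence score within five deviations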;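 further: score derived from kinetic fluorescence span divided by baseline fluorescence per well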
# CRFR2-BP ag = agonists of human CRF-binding protein/CRF-R2 receptor complex | 0.46% of 350,000 active | HEK293 CRF-R2/CRF-BP, calcium dye fluorescence (FLIPR); percent of saturating CRF peptide response | activation, % at 13.2 µM | AID 588473;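 active means activation of at least 50%, plus an integration ratio under a set limit after plate pattern correction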;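 further: plate controls were neutral control wells without compound for no effect and CRF at EC100 for full effect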
# The depositor's hits bear a star; i = inactive; x = no result given; ! = not active in a repeat. A selection: hits, their analogues and other compounds. The true share with any hit is near 2.4%.
SMILES,RTF Ca sens inh,cardiac RTF act,TMEM16A act,CRFBP-R2 block,ANO1 block,CRFR2-BP ag
COc1ccc2oc(C(=O)OC/C(O)=C(\C#N)c3nc4ccccc4[nH]3)c(C)c2c1,2,3,i,-14,i,2
Cc1cccc(-c2noc(-c3cc4ccccc4oc3=O)n2)c1,4,-7,i,9,i,0
O=C(NCc1cccc(Cl)c1)c1cc(COc2ccc3ncccc3c2)on1,0,1,i,-8,100*,40
O=C(NNC1=C(C(=O)C(F)(F)F)CCC1)c1ccccc1O,-7,0,i,-15,100*,-1
COc1ccc(N=Cc2c(O)c3ccccc3n2C(C)=O)cc1,-16,16,i,-67,i,99*
Cc1cc2occ(CC(=O)N(C)CC(=O)Nc3ccccc3C(F)(F)F)c2cc1C,5,-2,i,-2,x,1
O=C(O)CCC(=O)Nc1nnc(C(F)(F)F)s1,0,4,i,4,i,2
Cc1ccc(Cn2ncc3c(N4CCN(CCc5ccccc5)CC4)ncnc32)cc1,x,x,i,-3,i,1
O=C(OCc1ccc(Cl)cc1)c1cccnc1Cl,-14,-6,i,-14,i,1
Clc1ccc(-c2csc(N3CCOCC3)n2)cc1,0,-2,i,77*,x,-7
NS(=O)(=O)c1cccc(NC(=O)COC(=O)/C=C/c2nc3ccccc3s2)c1,-13,4,i,2,x,-5
CC(C)Cc1ccc(C(C)C(=O)OCC(=O)c2c[nH]c3ccccc23)cc1 (stereo not drawn),-11,-14,i,-63,100*,32
CC(=O)N1CCN(C(=O)c2cc(=O)c3ccccc3o2)CC1,-17,-4,i,13,i,1
O=C(NCCCCCCNC(=O)N1CCCCCC1)N1CCCCCC1,-12,10,i,76*,i,-3
COc1ccc(CN(C)Cc2nc3scc(-c4ccccc4)c3c(=O)[nH]2)cc1OC,-18,0,i,60*,i,0
Cc1c(N=C2N=C(NC(=O)c3cccs3)c3ccccc32)c(=O)n(-c2ccccc2)n1C,-32,15,i,-66,i,89*
CCCCCCCCCCCC(=O)c1c(O)cccc1O,5,12,i,15,100*,0
O=C(CCc1ccc(S(=O)(=O)N2CCOCC2)cc1)Nc1ccc(F)c(F)c1F,-4,-4,i,-1,x,-1
CN1C(=O)/C(=C/c2ccc(OCc3ccccc3F)cc2)N(C)C1=S,8,-7,i,-2,i,4
O=C(NNC(=S)Nc1cccc(C(F)(F)F)c1)c1ccc(Cl)cc1Cl,-2,-5,i,27,i,54*
Cc1ccc(N=Nc2c(N)[nH]n3c(=O)cc(-c4ccccc4)nc23)cc1,2,-6,i,59*,i,0
CSc1nc(-c2ccc(N(C)C)cc2)c(C#N)c(=O)n1C,-6,2,i,-29,i,62*
CCN(CC)C(=O)C1=C(C)N(Cc2ccc(C(C)(C)C)cc2)C(=O)C(CC(=O)NCC2CCCCC2)C1 (stereo not drawn),x,x,x,0,x,-3
CCOC(=O)C1=C(C)NC(SCC(=O)OC)=C(C#N)C1c1ccc(C(=O)OC)cc1 (stereo not drawn),-7,2,i,55*!,i,-1
COCC1CCN(Cc2nc(-c3ccc4c(c3)OCO4)no2)C1 (stereo not drawn),-12,6,i,-163,i,203*
SMILES,RTF Ca sens inh,cardiac RTF act,TMEM16A act,CRFBP-R2 block,ANO1 block,CRFR2-BP ag
Cc1cc(C)c(S(=O)(=O)N2CCCCC2CCNC(=O)C(=O)NCc2cccnc2)c(C)c1 (stereo not drawn),6,1,i,8,i,0
CCOc1ccccc1NC(=O)CN(c1ccc(OC)cc1OC)S(=O)(=O)c1ccccc1[N+](=O)[O-],1,5,-5.2*,-12,i,0
COc1ccc(-c2nn(-c3ccccc3)cc2C(=O)N/N=C/c2ccc([N+](=O)[O-])o2)cc1,-5,2,-6.9*,-19,i,1
COC(=O)c1c(NC(=O)CN2CCC3(O)CCCCC3C2c2ccccc2OC)sc(C)c1C (stereo not drawn),-6,4,i,-80,i,53*
CN(NS(=O)(=O)c1ccc(Cl)cc1)c1nc(C(F)(F)F)nc2ccccc12,-1,-7,i,-8,100*,-1
CCCSc1ccc([C@H]2N[C@@](C)(C(=O)OC)[C@H]3C(=O)N(C)C(=O)[C@@H]23)cc1,5,-3,i,5,i,-2
NS(=O)(=O)c1cc(Cl)c(NC(=O)COC(=O)c2ccccn2)c(Cl)c1,-5,-3,i,0,x,0
Cc1cccc(S(=O)(=O)NNC(=O)Cc2cccn2C)c1,-9,8,i,-8,25*,5
Cc1nc2ccccc2n2c(O)c(CC(=O)O)cc12,-197,125*,i,-62,i,89*
S=C(NCCC(c1ccccc1)c1ccccc1)Nc1ccc(Cl)cc1,3,-16,i,14,100*,-1
COc1ccc(C(=O)Nc2ccccc2C(=O)O)cc1Cl,4,10,i,5,i,-2
O=C(Nc1nnc(-c2ccccc2Cl)o1)c1ccc(S(=O)(=O)N2CCCCCC2)cc1,x,x,x,-11,i,54*
CCCCCCSc1ccc([C@H]2N[C@@](C)(C(=O)OC)[C@H]3C(=O)N(C)C(=O)[C@@H]23)cc1,0,4,i,-3,100*,2
COc1ccc(-c2nnc(SCCC(=O)O)n2-c2ccccc2)cc1OC,-3,4,i,-1,i,-2
COc1cccc2c1C(=O)c1c(O)c3c(c(O)c1C2=O)C[C@@](O)(C(=O)CO)C[C@@H]3OC1CC(N)C(O)C(C)O1 (stereo partly drawn),-176,115*,i,-124,x,74*
C=C(C)C(=O)N1CCN(C(=O)C(=C)C)c2ccccc21,-5,-1,i,13,x,-3
Cn1ncc2c(N3CCC(Cc4ccccc4)CC3)ncnc21,1,-1,i,-32,i,1
CCCN(CCC)S(=O)(=O)c1ccc(C(=O)Nc2nnc(CSC)o2)cc1,-17,4,i,4,i,0
O=C(c1cc2ccccc2oc1=O)N(Cc1ccccc1F)C1CCS(=O)(=O)C1 (stereo not drawn),4,-3,i,-2,i,0
